Experimental data as given in the supplement of paper PMC13380429.

System: Vero E6 infected with SARS-CoV-2
Experiment: inhibition of SARS-CoV-2 cytopathic effect; higher = more antiviral protection, active = above 15
Conditions: 48 h

Measured: inhibition of SARS-CoV-2 cytopathic effect

C[N+](C)(C)NCCC(=O)O [meldonium]
inactive: 1 nM -1.15% | 8.33 nM -0.85% | 100 nM -2.99% | 833.33 nM -0.28% | 10000 nM -2.51%

OC[C@@H](O)[C@H]1O[C@@H]2O[C@H](C(Cl)(Cl)Cl)O[C@@H]2[C@H]1O [chloralose]
inactive: 1 nM 1.75% | 8.33 nM 3.01% | 100 nM 2.94% | 833.33 nM -0.88% | 10000 nM -0.85%

O=C(OCCO)c1ccccc1O [2-hydroxyethyl-salicylate]
inactive: 1 nM 0.19% | 8.33 nM 1.56% | 100 nM -0.09% | 833.33 nM 0.15% | 10000 nM -2.92%

NC(=O)c1cc([N+](=O)[O-])cc([N+](=O)[O-])c1 [nitromide]
inactive: 1 nM 0.52% | 8.33 nM 1.05% | 100 nM 1.48% | 833.33 nM 0.38% | 10000 nM -0.05%

CCCN(CCC)C(=O)C(CCC(=O)OCCCN1CCN(CCOC(=O)Cc2c(C)n(C(=O)c3ccc(Cl)cc3)c3ccc(OC)cc23)CC1)NC(=O)c1ccccc1 (stereo not given) [proglumetacin]
inactive: 1 nM -3.43% | 8.33 nM -2.43% | 100 nM -2.86% | 833.33 nM -4.91% | 10000 nM -12.6%

O=C(O)CCCc1c[nH]c2ccccc12 [3-indolebutyric-acid]
inactive: 1 nM -1.83% | 8.33 nM -1.26% | 100 nM 0.03% | 833.33 nM -3.61% | 10000 nM -2.44%

CC(C)NC[C@@H](O)COc1ccccc1-n1cccc1 (racemic) [isamoltane]
inactive: 1 nM 1.05% | 8.33 nM -0.83% | 100 nM 1.76% | 833.33 nM 1.65% | 10000 nM -0.73%

O=[N+]([O-])c1ccc(O)c([N+](=O)[O-])c1 [2,4-dinitrophenol]
inactive: 1 nM 2.74% | 8.33 nM 2.11% | 100 nM 5.04% | 833.33 nM 2.61% | 10000 nM 2.69%

N#Cc1c(N)nc(SCc2ncc[nH]2)c(C#N)c1-c1ccc(O)cc1
inactive: 1 nM -0.59% | 8.33 nM -2.41% | 100 nM 1.83% | 833.33 nM -3.13% | 10000 nM 0.18%

CCCc1c(OCCCCc2nnn[nH]2)ccc(C(C)=O)c1O [tomelukast]
inactive: 1 nM -8.82% | 8.33 nM -9.23% | 100 nM -10% | 833.33 nM -8.13% | 10000 nM -6.02%

CCn1c(-c2nonc2N)nc2c(C#CC(C)(C)O)ncc(OC[C@H]3CCCNC3)c21
inactive: 1 nM 2.55% | 8.33 nM 4.66% | 100 nM 3.53% | 833.33 nM 5.33% | 10000 nM 4.74%

C[C@H]1[C@H](C)CC[C@]2(C(=O)O)CC[C@]3(C)C(=CC[C@@H]4[C@@]5(C)C[C@@H](O)[C@H](O)C(C)(C)[C@@H]5CC[C@]43C)[C@H]12 [corosolic-acid]
inactive: 1 nM -3.62% | 8.33 nM -0.43% | 100 nM -0.51% | 833.33 nM -4.03% | 10000 nM -1.21%

Nc1c(CC(=O)O)cccc1C(=O)c1ccccc1 [amfenac]
inactive: 1 nM 0.42% | 8.33 nM 0.91% | 100 nM 1.2% | 833.33 nM -0.82% | 10000 nM -2.19%

Cn1c(=O)c2[nH]c(Br)nc2n(C)c1=O [pamabrom]
inactive: 1 nM 1.59% | 8.33 nM 0.19% | 100 nM 1.39% | 833.33 nM 1.95% | 10000 nM -3.72%

NC(=O)CCCCn1ccc(/N=C(\N)NCC(F)(F)F)n1
inactive: 1 nM 0.43% | 8.33 nM 2.16% | 100 nM -1.98% | 833.33 nM 0.05% | 10000 nM -0.82%

O=NN(CCCl)C(=O)NC1CCCCC1 [lomustine]
inactive: 1 nM -1.8% | 8.33 nM 1.26% | 100 nM 1.76% | 833.33 nM 2.26% | 10000 nM -0.14%

O=S(=O)(O)c1ccc(O)cc1 [4-phenolsulfonic-acid]
inactive: 1 nM -2.47% | 8.33 nM 0.25% | 100 nM 0.79% | 833.33 nM -2.18% | 10000 nM -0.48%

C=C1C(=O)O[C@@H]2/C=C(\C)CC/C=C(\C)CC[C@@H]12 [costunolide]
inactive: 1 nM -0.97% | 8.33 nM -0.24% | 100 nM -0.99% | 833.33 nM 2.87%
active: 10000 nM 19.3%

CCNC(=O)CC[C@H](N)C(=O)O [L-theanine]
inactive: 1 nM -2.94% | 8.33 nM -3.55% | 100 nM -3.29% | 833.33 nM -0.63% | 10000 nM -0.81%

CO[C@@H]1COCC[C@@H]1N[C@@H]1CC[C@@](C(=O)N2CCc3ncc(C(F)(F)F)cc3C2)(C(C)C)C1
inactive: 1 nM 0.39% | 8.33 nM -0.35% | 100 nM 0.03% | 833.33 nM -0.05% | 10000 nM -5.58%

Cc1cccc(C)c1OCC(=O)N[C@@H](Cc1ccccc1)[C@@H](O)C[C@H](Cc1ccccc1)NC(=O)[C@H](C(C)C)N1CCCNC1=O [lopinavir]
inactive: 1 nM 1.3% | 8.33 nM 1% | 100 nM 1.43% | 833.33 nM 0.57% | 10000 nM 12.6%

CNC(=O)[C@H]1O[C@@H](n2cnc3c(NCc4cccc(I)c4)ncnc32)[C@H](O)[C@@H]1O
inactive: 1 nM 0.17% | 8.33 nM 0.13% | 100 nM -0.04% | 833.33 nM 0.25% | 10000 nM -2.76%

O=P(O)(NCCCl)NCCCl [palifosfamide]
inactive: 1 nM 0.85% | 8.33 nM 0.49% | 100 nM 3.57% | 833.33 nM -1.07% | 10000 nM -7.07%

CN1CCN(c2ccc(Nc3ncc4cc(C#N)c(=O)n(C5CCCC5)c4n3)cc2)CC1
inactive: 1 nM 1.39% | 8.33 nM 1.36% | 100 nM -0.35% | 833.33 nM -6.03% | 10000 nM -6.23%

CN(C)Cc1ccc(-c2nc3cccc4c3n2CCNC4=O)cc1
inactive: 1 nM 0.51% | 8.33 nM 4.23% | 100 nM 3.95% | 833.33 nM 1.65% | 10000 nM 6.38%

CS[C@H]1SC[C@H]2C(=O)N(C)[C@@H](C(C)C)C(=O)OC[C@@H](NC(=O)c3cnc4ccccc4n3)C(=O)N[C@@H](C)C(=O)N(C)[C@@H]1C(=O)N(C)[C@@H](C(C)C)C(=O)OC[C@@H](NC(=O)c1cnc3ccccc3n1)C(=O)N[C@@H](C)C(=O)N2C [echinomycin]
inactive: 1 nM 2% | 8.33 nM -4.69% | 100 nM -19.9% | 833.33 nM -17.1% | 10000 nM -27%

COc1ccc(C(=O)N2CCCc3cc(C4=NNC(=O)SC4C)ccc32)cc1OC (stereo not given)
inactive: 1 nM -1.28% | 8.33 nM 2.27% | 100 nM 0.07% | 833.33 nM 0.74% | 10000 nM 4.36%

Cc1c[nH]c(=O)n(CCCN2CCN(c3ccccc3OCC(F)(F)F)CC2)c1=O
inactive: 1 nM -2.56% | 8.33 nM 0.88% | 100 nM -3.18% | 833.33 nM -1.23% | 10000 nM -1.99%

N#Cc1cc(-c2n[nH]c(-c3ccncc3)n2)ccn1 [topiroxostat]
inactive: 1 nM 0.4% | 8.33 nM 0.34% | 100 nM 3.87% | 833.33 nM -0.47% | 10000 nM 0.11%

CO/N=C(\C(=O)N[C@@H]1C(=O)N2C(C(=O)[O-])=C(C[N+]3(C)CCCC3)CS[C@H]12)c1csc(N)n1 [cefepime]
inactive: 1 nM 0.86% | 8.33 nM 1.89% | 100 nM 2.66% | 833.33 nM 3.19% | 10000 nM 1.42%

CN=C(N)NCCC[C@H](N)C(=O)O [L-monomethylarginine]
inactive: 1 nM -0.78% | 8.33 nM -1.38% | 100 nM 0.7% | 833.33 nM 1.39% | 10000 nM -1.85%

OC(CN1CCN(c2cccc(Cl)c2)CC1)C(c1ccccc1)c1ccccc1 (stereo not given)
inactive: 1 nM 2.69% | 8.33 nM 4.95% | 100 nM 2.68% | 833.33 nM 1.94% | 10000 nM 3.63%

O=C(OCCN1CCOCC1)C1(c2ccccc2)CCCCC1
inactive: 1 nM 3.24% | 8.33 nM 2.9% | 100 nM 1.04% | 833.33 nM 4.21% | 10000 nM 1.59%

Cc1cccc(C)c1NC(=O)C[N+](C)(C)C
inactive: 1 nM -1.32% | 8.33 nM 0.36% | 100 nM 0.02% | 833.33 nM -0.1% | 10000 nM 0.5%

CCCCCNCC(N)=O [milacemide]
inactive: 1 nM 1.56% | 8.33 nM -1.78% | 100 nM 2.01% | 833.33 nM 2.58% | 10000 nM -0.4%

Cc1ccccc1C(=O)Nc1ccc(C(=O)N2CCCC(N(C)C)c3ccccc32)cc1 (stereo not given) [mozavaptan]
inactive: 1 nM 0.68% | 8.33 nM 1.45% | 100 nM 3.31% | 833.33 nM -0.56% | 10000 nM -5.53%

CC[C@H](C)[C@@H]([C@@H](CC(=O)N1CCC[C@H]1[C@H](OC)[C@@H](C)C(=O)N[C@@H](Cc1ccccc1)c1nccs1)OC)N(C)C(=O)[C@@H](NC(=O)[C@H](C(C)C)N(C)C)C(C)C [dolastatin-10]
inactive: 1 nM -1.47% | 8.33 nM 0.79% | 100 nM -2.31% | 833.33 nM -3% | 10000 nM 0.49%

Clc1ccc([C@]23CNC[C@H]2C3)cc1Cl [amitifadine]
inactive: 1 nM 0.8% | 8.33 nM 2.82% | 100 nM 0.87% | 833.33 nM 1.86% | 10000 nM 3.82%

CC#C[C@@H](CC(=O)O)c1ccc(OCc2cccc(-c3ccc(C(F)(F)F)cc3)c2)cc1
inactive: 1 nM -0.29% | 8.33 nM 1.42% | 100 nM -0.33% | 833.33 nM 2.32% | 10000 nM 4.27%
